# Not all results are given here.
# TSHR antagonist: blocks TSH signaling through the human TSH receptor; AID 504810; activity change, negative = inhibition, % at 11.5 µM; P16473; TSHR-expressing cells, TSH-stimulated cAMP HTRF, 2 h; active compounds read low; 0.2% of 330,000 active;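 active = activity change below a set negative limit, meaning inhibition stronger than a set level, cut at about -70% in these data; inconclusive = activity change between two set negative limits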
# Target sequence (P16473 whole entry, looked up): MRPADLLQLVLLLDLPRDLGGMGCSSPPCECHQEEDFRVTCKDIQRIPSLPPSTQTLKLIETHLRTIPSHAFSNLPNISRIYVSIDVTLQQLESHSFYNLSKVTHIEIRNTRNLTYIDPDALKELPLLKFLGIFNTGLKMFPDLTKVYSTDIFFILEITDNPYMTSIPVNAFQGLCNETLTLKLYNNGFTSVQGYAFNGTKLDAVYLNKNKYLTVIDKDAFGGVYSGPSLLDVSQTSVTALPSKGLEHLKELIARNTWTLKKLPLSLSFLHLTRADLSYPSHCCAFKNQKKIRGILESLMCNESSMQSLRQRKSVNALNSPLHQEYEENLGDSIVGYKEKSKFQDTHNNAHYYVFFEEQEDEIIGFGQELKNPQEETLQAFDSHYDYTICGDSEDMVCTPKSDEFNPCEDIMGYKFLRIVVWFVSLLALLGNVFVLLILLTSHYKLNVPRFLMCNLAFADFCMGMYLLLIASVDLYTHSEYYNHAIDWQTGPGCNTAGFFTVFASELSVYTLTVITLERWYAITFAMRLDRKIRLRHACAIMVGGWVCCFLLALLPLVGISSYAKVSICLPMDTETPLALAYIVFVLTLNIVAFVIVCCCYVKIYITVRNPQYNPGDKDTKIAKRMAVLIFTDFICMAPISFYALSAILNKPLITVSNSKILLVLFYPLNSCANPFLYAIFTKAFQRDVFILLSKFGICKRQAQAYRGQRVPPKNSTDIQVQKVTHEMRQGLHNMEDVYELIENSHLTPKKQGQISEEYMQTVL
#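 Inhibition of cAMP made by TSHR-expressing cells under TSH stimulation (4nM final, EC80; 2 h, 37 deg C) is quantified with a one-step lysis HTRF kit, anti-cAMP cryptate versus cAMP-d2.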
# ELG1 DNA repair: blocks ELG1-dependent DNA repair in HEK293T cells; HEK293T ELG1-luciferase reporter, luminescence, 16 h; DNA damage induced by 5-fluorouridine; Potency, µM (top dose mostly 46.1 µM), for inactives: at the highest dose activity change, negative = inhibition, hits mostly inhibitors; 2.3% of 330,000 active; also: potency is read from the fitted curve at half-maximal effect; nearly all actives have a fitted effect of over 55% in size
#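 Quantitative HTS, concentration-response format. 2,000 cells/well co-treated with 5-fluorouridine and compound, 16 hr in 5% CO2 at 37 °C; ONE-Glo luminescence read after 30 min.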
# VP16 counter: counter-screen for ROR gamma inhibitors: Gal4-VP16 reporter; AID 2546; Potency, µM (top dose mostly 53.6 µM), inactives show at the top dose activity, negative = inhibition, actives largely listed as inhibitors; 3.5% of 310,000 active; Drosophila S2 Gal4-VP16 UAS-luciferase, luminescence, 20 h;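 also: Gal4-VP16 expression switched on by copper sulfate through the metallothionein promoter; potency is read from the fitted curve at half-maximal effect; nearly all actives have a fitted effect of over 50% in size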
# RORgamma inh: inhibitors of mouse ROR gamma transcriptional activity. P51450. Potency, µM (titrated, usually from 53.6 µM), for the others: top-dose activity change, negative = inhibition, usual class: inhibitors. 5.4% of 310,000 active. Drosophila S2 Gal4-RORgamma UAS-luciferase reporter, 20 h; also: potency is read from the fitted curve at half-maximal effect; nearly all actives have a fitted effect of over 60% in size
#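 Drosophila Schneider cells stably carrying a metallothionein-driven Gal4 DBD–ROR gamma fusion and a UAS-Photinus luciferase reporter were exposed to compound for 1 hr, then induced with copper sulfate (700 uM final) for 20 hr at ambient temperature before luminescence reading.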
# FBPA coupling cs: counter-screen for Giardia aldolase inhibitors: coupling enzyme system; coupling enzyme system counterscreen, AmpLite Red fluorescence; activity change, negative = inhibition, % at 58.2 µM, hits read low; 0.67% of 290,000 active; AID 2472; in the data active = activity change below about -30%
#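 Compounds tested against the coupling enzymes alone at 57.5 uM final; readout was AmpLite Red fluorescence (525/598 nm) after 20 min at RT.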
# Cell viab unstim: affects unstimulated cell viability, ELG1 hit counter-screen | shares compounds with ELG1 DNA repair | Potency, µM (top dose mostly 45.9 µM), for the others: at the top dose activity change, negative = loss of viability, most hits filed as cytotoxic | AID 624252 | cell viability counter-screen, unstimulated, luminescence | 8% of 900 active;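 also: potency is read from the fitted curve at half-maximal effect; compound exposure lasted 16 hours before reading; nearly all actives have a fitted effect of over 55% in size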
# * = called active by the depositor; ? = inconclusive; / = not tested or not shown; [ ] = dose if it differs, or a comment. Unless noted, calls follow the shape of the dose curve; as a rule, active = well fitted curve in the direction sought with a large enough effect; inconclusive = small, poorly fitted or top-dose-only effect, or another doubt; inactive = no such curve, though single readings can be large; an effect the other way counts as inactive or inconclusive. % is scaled to controls: 0 for no effect and ±100 for the full control effect.
SMILES,TSHR antagonist,ELG1 DNA repair,VP16 counter,RORgamma inh,FBPA coupling cs,Cell viab unstim
COc1ccc(-c2nnc(SC(C)C(=O)Nc3cccc(Cl)c3)o2)cc1 (stereo unspecified),-11.6,?,?,-32.8%,0.9,1.4%
COc1ccc(C)c2sc(NC(=O)CCS(=O)(=O)c3ccccc3)nc12,-10.4,?,?,-10.5%,-0.6,/
Nc1nnc(-c2ccco2)s1,18.2,14.3%,-8.5%,-6.1%,-3.7,/
CC(NC(=O)Cc1cc(F)cc(F)c1)C(=O)NC(C(=O)OC(C)(C)C)c1ccccc1 (stereo unspecified),/,/,9.3%,?,0.7,/
CC(=O)Nc1nc2ccccc2n1CCOc1ccccc1,20.6,?,-7.4%,-20.1%,-0.8,/

# High-throughput results: PubChem BioAssay, National Center for Advancing Translational Sciences (NCATS)
